# The list is not random: actives were taken first. Their share in the collection is about 2.4%.
# D2 PAM-1 – positively modulates the human D2 dopamine receptor allosterically; AID 485347; actives 0.34% (n = 340,000); P14416; potentiation, % at 10 µM; HEK293 T-REx D2, calcium flux, EC20 dopamine potentiation;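 active = potentiation over 3 SD above the plate norm, cut at about 30% in these data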; also: 0% is about no effect
# Target sequence (P14416 whole entry, looked up): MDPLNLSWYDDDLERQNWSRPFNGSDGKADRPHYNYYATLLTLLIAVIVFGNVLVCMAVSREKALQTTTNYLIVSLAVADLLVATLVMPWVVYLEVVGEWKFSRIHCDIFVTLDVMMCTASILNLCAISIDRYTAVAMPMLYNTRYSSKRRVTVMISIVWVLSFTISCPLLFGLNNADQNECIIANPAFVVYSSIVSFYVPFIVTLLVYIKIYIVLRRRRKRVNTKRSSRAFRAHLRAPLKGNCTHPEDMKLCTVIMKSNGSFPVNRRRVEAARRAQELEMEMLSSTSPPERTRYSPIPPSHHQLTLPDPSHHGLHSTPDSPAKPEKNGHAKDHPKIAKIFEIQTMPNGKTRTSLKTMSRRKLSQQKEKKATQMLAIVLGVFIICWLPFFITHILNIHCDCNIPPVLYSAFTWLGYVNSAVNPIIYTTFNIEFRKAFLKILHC
#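 Potentiation of an EC20 dopamine calcium response is measured in a force-coupled, tetracycline-inducible Hek293 Trex D2 line. Compound-only kinetic reads over 180 s flag agonists before dopamine addition.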
# D2 ag-1 – D2 dopamine receptor (human) agonism; actives 0.53% (n = 340,000); HEK293 T-REx D2 cells, calcium flux agonist mode; activation, % at 2 µM;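 active = activation over 3 SD above normal in the single-dose calcium agonist read, cut at about 30% in these data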; also: 0% is about no effect
#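 In this primary screen, compounds producing a positive calcium signal within 180 s of addition to tetracycline-induced, force-coupled HEK293 Trex D2 cells are flagged; cells are dye-loaded with a no-wash calcium kit beforehand.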
# D2 antag – antagonists of human D2 dopamine receptor; P14416; HEK293 TREx D2 cells, calcium flux, dopamine EC80; inhibition, % at 10 µM; actives 2% (n = 340,000); AID 485344; in the data active = inhibition above about 30%; inactive = below that, where a call was filed; also: 0% is about no effect
#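 Cells plated overnight at 30 C with tetracycline; no-wash calcium dye, 30–90 min RT; 10 s baseline; compound pinned; 180 s read; EC80 dopamine added; another 180 s read.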
# D2 ag-2 – human D2 receptor agonism in beta-arrestin assay; DiscoveRx PathHunter D2 beta-arrestin, luminescence, 90 min; 100% = 57 uM dopamine signal; activation, % (concentration not given with the values); actives 0.084% (n = 360,000); AID 624465; in the data active = activation above about 40%
#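 DiscoveRx PathHunter D2 beta-arrestin cells (2,100/well) attached overnight, then compound-stimulated 90 min at 37 C in HBSS/10 mM HEPES/0.1% Tween-20 buffer; beta-galactosidase complementation read by luminescence after 1 h at ambient temperature. Dopamine 57 uM final (EC100) as control.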
# D2 PAM-2 – potentiates the human D2 dopamine receptor allosterically | P14416 | DiscoveRx D2 beta-arrestin cells, luminescence, 90 min; 100% = 57 uM dopamine signal | potentiation, % (concentration not given with the values) | actives 0.23% (n = 360,000) | AID 624464; in the data active = potentiation above about 50%
#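 PathHunter beta-arrestin assay in DiscoveRx D2 cells. Compounds were added with an EC20 of dopamine (50 nM final) for 90 min at 37 deg C. Luminescence was read 1 h after detection reagent, with 57 uM dopamine as the EC100 control.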
# * hit, by the source's call; / = no result given.
SMILES,D2 PAM-1,D2 ag-1,D2 antag,D2 ag-2,D2 PAM-2
Cc1ccc2nc(N3C(=O)C(O)=C(C(=O)c4ccco4)C3c3ccc(C)o3)sc2c1 (stereo not drawn),11,-1,31*,-7,-2
COc1ccc(Cl)cc1CN1CCN(c2nc(C)cc(C)c2C#N)CC1,-25,0,41*,-3,-29
COC(C[C@@H](O)CC(=O)[C@@H](C)OCc1ccccc1)OC,9,0,7,-3,-3
Cn1nnnc1SCC(=O)N1CCCc2ccccc21,-5,0,41*,-3,-3
CCOc1ccc(C(=O)Nc2cccc(NC(=O)c3ccc(C(C)(C)C)cc3)c2)cc1Br,-8,1,/,/,/
C=CCOC1COC2C(OCC=C)COC12 (stereo not drawn),/,/,/,-3,-26
COc1ccc(Nc2nc(N)nc(CSc3nnc(N)s3)n2)cc1,-7,-1,38*,1,-5
COc1cccc(N2CCN(Cc3ncc(-c4ccccc4)o3)CC2)c1,-28,-1,48*,-1,-17
COc1ccc([N+](=O)[O-])cc1NC(=S)NC(NC(=O)C(c1ccccc1)c1ccccc1)C(Cl)(Cl)Cl (stereo not drawn),-19,0,71*,1,-23
CCn1c(COc2ccccc2)nnc1SCC(=O)Nc1cc(OC)ccc1OC,/,/,/,-1,-3
CCN1CCc2c(sc(N)c2C(N)=O)C1,10,1,38*,-2,15
CC(=O)N(Cc1cccnc1)Cc1cc2ccccc2[nH]c1=O,-8,0,-9,-1,-9
C=CCNCCOc1c(C)cc(C)cc1Cl,-22,0,32*,-1,-29
N/C(Cc1cccc2ccccc12)=N\OC(=O)c1cccs1,0,9,-17,-1,-15
O=C(NC12CC3CC(CC(C3)C1)C2)N1CCN(c2ccccn2)CC1,-2,36*,31*,1,-8
CCN(CC)CCNC(=O)c1cc2c(-c3ccc(Cl)cc3)nn(C)c2s1,-14,7,2,0,10
Cc1ccc(NC(=O)CN2C(=O)COc3ccc(S(=O)(=O)N4CCCCCC4)cc32)cc1C,-3,-1,/,/,/
CCCCn1c(SCC(=O)c2ccc(OCC)cc2)nc2cc(S(N)(=O)=O)ccc21,14,0,45*,-1,-4
O=C(NC1CCSC1=O)c1cccc(C(=O)NC2CCSC2=O)c1 (stereo not drawn),-4,1,42*,-2,-23
COCc1cc(C)n(CC(=O)N2CCCC2)c(=O)c1C#N,-4,2,31*,2,-5
CN1CCN(CC(C)(C)NS(=O)(=O)c2ccc(Cl)cc2)CC1,-14,-1,-6,-2,-20
CCn1c2ccccc2c2cc(NC(=O)Cc3ccc(S(=O)(=O)N4CCOCC4)s3)ccc21,-6,0,36*,0,1
O=C(c1ccc(Br)o1)N1CC=C(c2ccccc2)CC1,/,/,/,2,-13
Nc1c(-c2nc(-c3ccccc3Cl)no2)nnn1-c1ccccc1F,-1,/,/,/,/
O=C(CSc1ccc(-c2ccc(F)cc2)nn1)NCCc1ccccc1,3,0,5,0,-7
SMILES,D2 PAM-1,D2 ag-1,D2 antag,D2 ag-2,D2 PAM-2
COc1ccc(OC)c(-c2cc(C(=O)NCc3cccs3)no2)c1,-23,0,24,-2,-15
Cc1ccc(-c2cnc(C(O)c3cc(C)cc(C)c3)[nH]2)cc1 (stereo not drawn),/,/,/,-4,-8
CCC1ON(C(C)C)C2c3nc4ccccc4n3CC12 (stereo not drawn),7,0,32*,-1,-5
CN(C)c1ccc(/C=N/NC(=O)CNC(=O)c2ccc3c(c2)OCCO3)cc1,-1,0,10,-3,-6
Cc1ccc(NC(=O)CSc2nc3c(c(=O)[nH]2)CCC3)cc1Cl,0,0,/,/,/
O=C(Nc1nc2n(n1)C(c1ccc(F)cc1)C=C(c1ccccc1)N2)c1cccc([N+](=O)[O-])c1 (stereo not drawn),-3,1,/,/,/
O=C1CC(N2CCN(c3ccccc3Cl)CC2)C(=O)N1c1ccccc1 (stereo not drawn),4,0,-8,-2,-4
Cc1ccc(C)c2[nH]c(=O)c(CN(Cc3cccs3)C(=S)NCc3ccco3)cc12,6,2,53*,0,-8
CCN(CC)C(=O)NC1CC2CCCC(C1)N2Cc1ccccc1 (stereo not drawn),-40,0,92*,3,-35
Cc1ccc(C)n1-c1c(C(=O)NCC(C)c2ccccc2)sc2ncccc12 (stereo not drawn),0,0,/,/,/
Cc1cccc(NC(=S)NCCc2ccccc2)c1C,14,-3,-5,-3,-5
C/C(Cn1cnc([N+](=O)[O-])n1)=N\NC(=O)c1ccccc1O,3,0,0,7,-9
CC(C)c1ccccc1NC(=S)N1CCN(Cc2ccc3c(c2)OCO3)CC1,-23,2,33*,-4,-15
COc1cc(/C=C2\SC(=S)N(C(C(=O)O)c3ccccc3)C2=O)ccc1O (stereo not drawn),0,33*,1,-10,-20
O=C(CCCN1CCC(c2ccccc2)C1)c1ccc2c(c1)OCCO2 (stereo not drawn),-23,3,79*,-1,-30
Brc1ccc(-c2cn3c(n2)CCc2ccc4cccnc4c2-3)cc1,32*,-1,-6,3,-12
Oc1ccc(-c2csc(-c3ccccc3)n2)cc1O,-1,0,-22,4,15
C[C@H]1CCCCO[C@H](CN(C)Cc2ccccc2)[C@@H](C)CN([C@@H](C)CO)C(=O)c2cc(NC(=O)CCC(F)(F)F)ccc2O1,/,/,/,-5,-5
C[C@H]1O[C@@H](O[C@H]2CC[C@@]3(C)C(CC[C@]4(C)C3C=C[C@]35OC[C@@]6(CCC(C)(C)C[C@H]63)[C@@H](O)C[C@]54C)[C@]2(C)CO)[C@H](O)[C@@H](O[C@@H]2O[C@H](CO)[C@@H](O)[C@H](O)[C@H]2O)[C@H]1O (stereo partly drawn),/,/,/,1,-35
COc1cc(Br)cc(/C=N/N(CCO)C2=NS(=O)(=O)c3ccccc32)c1OC,-26,-2,38*,-3,-23
COc1ccc(C2=Nn3c(nnc3-c3ccccc3)SC2)cc1OC,23,1,-3,-2,-3
Cc1c(Cl)cccc1NC(=S)N1CCN(Cc2ccccc2)CC1,7,0,0,-2,-21

# From PubChem
